Assay results taken from PubChem BioAssay.
Active and inactive are the calls of the source.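 How the source made its calls, unless noted: active means inhibition of the reporter signal at or above 50%; inactive means inhibition below 50%.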

What was measured:
[1] = inhibitors of TNFa-induced NFkB p65 translocation, primary screen, imaging, HUVEC, MLSMR starter and 10KST1 sets (AID 438;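 active means inhibition above 20% together with a positive visual image hit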;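 further: compound added about 3h40 before a 20 min TNFalpha stimulation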;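 on inhibition: signal is the nuclear over cytoplasmic p65 intensity ratio per well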); settings: HUVEC TNFa-induced p65 nuclear translocation; cell count: measured here: nuclei count (cytotoxicity indicator), at 2.08 µM; inhibition: at 2 µM, stronger effect = higher value, 0% TNFa-plus-vehicle, 100% no-TNFa wells
[2] = reduction of polyQ htt aggregates in cells – imaging, exon1htt(103Q)mCFP cells, high-content imaging, primary screen (AID 483;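 active means visual image review flags a hit and inhibition of aggregation exceeds 20%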;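 further: compound exposure lasted 3 days before fixation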;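 on nuclei count: percent of the per-plate median nuclei count of sample wells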); settings: exon1htt(103Q)mCFP cell line, aggregate imaging, at 2 µM; inhibition of aggregation: stronger effect = higher value; nuclei count: measured here: cell count, toxicity
[3] = endothelial E-selectin expression blockers – imaging, HUVEC, immunofluorescence, MLSMR starter and 10KST1 sets, primary screen (AID 487;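 active means visually confirmed hit in the image check and inhibition above 20%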;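 on inhibition: signal is fraction of cell area covered by stained E-selectin grains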;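 on nuclei count: 100% = median nuclei count of all wells on the same plate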); settings: HUVEC TNFalpha-induced E-selectin immunofluorescence imaging, at 2 µM; inhibition: stronger effect = higher value; nuclei count: measured here: cell number, toxicity
[4] = biological target: Voltage-gated potassium channel subunit beta-2 (Rattus norvegicus) (UniProt P62483); assay: inhibitors of rat Kvbeta2 reductase activity – biochemical, NADPH fluorescence, primary screen (AID 622;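 active means fluorescence slope higher than the sample average by over 3 SD, cut at about -0.22 in these data, passing the limit was not always enough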;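 further: slope of raw intensity against log time taken from 70 to 1610 s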); settings: recombinant KvBeta, 4-cyanobenzaldehyde reduction, at 10 µM, stronger effect = higher value
Chain of Voltage-gated potassium channel subunit beta-2 (Rattus norvegicus) (P62483 whole entry, looked up): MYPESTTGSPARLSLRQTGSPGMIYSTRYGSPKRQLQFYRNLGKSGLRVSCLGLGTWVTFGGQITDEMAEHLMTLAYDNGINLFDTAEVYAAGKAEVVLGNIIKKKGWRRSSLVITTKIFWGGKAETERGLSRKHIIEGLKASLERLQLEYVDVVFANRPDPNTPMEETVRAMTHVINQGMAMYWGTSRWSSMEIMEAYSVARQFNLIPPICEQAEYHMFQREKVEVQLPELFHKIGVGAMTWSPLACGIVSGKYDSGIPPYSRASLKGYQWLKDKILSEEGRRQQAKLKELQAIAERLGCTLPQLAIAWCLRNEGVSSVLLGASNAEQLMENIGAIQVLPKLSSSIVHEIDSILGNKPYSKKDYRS

[5] = biological target: Voltage-gated potassium channel subunit beta-2 (Rattus norvegicus) (UniProt P62483); assay: enhancers of rat Kvbeta2 NADPH turnover – biochemical, NADPH fluorescence, primary screen (AID 623;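 active means NADPH fluorescence slope more negative than the mean of all samples by about 3 SD, 99.7% confidence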;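 further: fluorescence intensity change per second fitted from 20 to 320 s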); settings: Recombinant KvBeta, NADPH fluorescence decrease slope, 10 min; at 10 µM; stronger effect = lower value
[6] = biological target: Alpha-2C adrenergic receptor (Homo sapiens) (UniProt P18825); assay: compounds altering alpha2C-coupled GIRK flux – cell-based, HEK293 alpha2C/GIRK1/2, thallium flux, primary screen (AID 624;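 active means fluorescence slope after compound addition differing from the mean of all screened samples at 99.7% confidence, in either direction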;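 further: slope of fluorescence ratio to pre-addition baseline per second over 15 to 24 s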); settings: thallium flux BTC fluorescence, at 10 µM, actives lie on both sides
Chain of Alpha-2C adrenergic receptor (Homo sapiens) (P18825 whole entry, looked up): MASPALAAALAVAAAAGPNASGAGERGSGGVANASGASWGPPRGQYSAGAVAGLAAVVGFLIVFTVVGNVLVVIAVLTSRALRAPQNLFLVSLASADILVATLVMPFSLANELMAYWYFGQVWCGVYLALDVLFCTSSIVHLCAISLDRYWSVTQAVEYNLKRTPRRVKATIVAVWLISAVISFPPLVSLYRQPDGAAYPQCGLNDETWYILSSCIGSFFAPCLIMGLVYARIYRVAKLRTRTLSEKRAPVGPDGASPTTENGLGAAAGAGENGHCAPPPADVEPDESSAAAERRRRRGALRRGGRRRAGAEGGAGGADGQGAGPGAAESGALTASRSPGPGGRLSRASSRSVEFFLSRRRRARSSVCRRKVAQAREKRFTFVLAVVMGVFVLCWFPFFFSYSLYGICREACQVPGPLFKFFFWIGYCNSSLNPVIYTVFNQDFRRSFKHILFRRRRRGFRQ

[7] = blockers of RIG-like receptor reporter activation – cell-based, Sendai virus stimulus, luciferase, 10K MLSCN set, TLR/RLR signaling modifier project, primary screen (AID 602276;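 active means inhibition at or above 50% at 10 µM; inactive means inhibition below 50%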;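 further: firefly luciferase from ISG56 promoter only with Renilla not read in this screen; 0% = Sendai virus plus DMSO and 100% = medium plus DMSO without virus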); settings: HEK293 RL24 IRF3 luciferase reporter, at 10 µM, stronger effect = higher value
[8] = TLR3 IRF3 reporter activation blockers – cell-based, poly I:C stimulus, luciferase, 10K MLSCN set, primary screen (AID 602277); settings: HEK293-TLR3 RL24 IRF3 luciferase reporter, at 10 µM, stronger effect = higher value

SMILES | cell count [1] | inhibition [1] | inhibition of aggregation [2] | nuclei count [2] | inhibition [3] | nuclei count [3] | fluorescence slope [4] | NADPH fluorescence slope [5] | slope [6] | inhibition [7] | inhibition [8]
O=C(O)CCNc1nc(-c2ccccc2)nc2ccccc12 | 619 | -7.6% (inactive) | -14.3% (inactive) | 103% | -28.1% (inactive) | 127% | -0.579 (inactive) | 3e-05 (inactive) | 0.00675 (inactive) | -3.96% (inactive) | 7.69% (inactive)
CC(C)CNC(=O)c1ccccc1NC(=O)c1ccc(CN2CCOCC2)cc1 | 729 | 5.7% (inactive) | 4% (inactive) | 93.4% | -11% (inactive) | 111% | -0.473 (inactive) | -5.1e-05 (inactive) | 0.00594 (inactive) | 1.28% (inactive) | 14.5% (inactive)
O=C(OCn1nnc2ccccc2c1=O)C1CCN(S(=O)(=O)c2cccs2)CC1 | 479 | 8.9% (inactive) | -8.9% (inactive) | 103% | 13.8% (inactive) | 105% | -0.356 (inactive) | 9.4e-06 (inactive) | 0.00571 (inactive) | -1.19% (inactive) | 2% (inactive)
CCOc1ccccc1-c1nc(-c2ccc(C)nc2OC)no1 | 404 | 4.8% (inactive) | -2% (inactive) | 82.1% | 1.8% (inactive) | 96.3% | -0.552 (inactive) | 1.8e-05 (inactive) | 0.00778 (inactive) | -91.4% (inactive) | -227% (inactive)
COc1ccccc1N1CCN(C(=O)CN(Cc2ccc(Cl)cc2)S(C)(=O)=O)CC1 | 458 | -7.3% (inactive) | -18.6% (inactive) | 112% | -130% (inactive) | 174% | -0.49 (inactive) | 7.6e-06 (inactive) | 0.00623 (inactive) | 17.3% (inactive) | 24.8% (inactive)
CCOc1ccccc1C1NC(=O)NC(C)=C1C(=O)OC1CCCC1C (centres undefined) | 686 | 2.9% (inactive) | -3.3% (inactive) | 103% | 13.9% (inactive) | 99.1% | -0.488 (inactive) | -5e-05 (inactive) | 0.00539 (inactive) | 16.6% (inactive) | 22.2% (inactive)
CCOC(=O)CNC(=O)CSc1nnnn1-c1cc(C)ccc1C | 355 | -3.6% (inactive) | 14.6% (inactive) | 89.4% | 51.5% (inactive) | 82% | -0.533 (inactive) | 3e-05 (inactive) | 0.00704 (inactive) | 4.69% (inactive) | 10.9% (inactive)
COc1cc(C(=O)Nc2cc(C)ccn2)cc(OC)c1OC | 298 | -1.9% (inactive) | 4.3% (inactive) | 98.4% | -87% (inactive) | 113% | -0.472 (inactive) | 3.1e-06 (inactive) | 0.00568 (inactive) | -4.57% (inactive) | 7.2% (inactive)
CCOC(=O)N1CCN(C(=O)CN2C(=O)COc3ccc(C)cc32)CC1 | 590 | 1.5% (inactive) | 9.7% (inactive) | 98.6% | -64.6% (inactive) | 107% | -0.364 (inactive) | -3.7e-05 (inactive) | 0.00215 (inactive) | 7.89% (inactive) | 29.7% (inactive)
C=CCOc1nc2c(c(=O)n(C)c(=O)n2C)n1C | 339 | 1% (inactive) | -1.3% (inactive) | 113% | 0.3% (inactive) | 119% | -0.444 (inactive) | -4.9e-05 (inactive) | 0.00278 (inactive) | 6.05% (inactive) | 34.1% (inactive)
Cc1ccccc1C(=O)Nc1c(C(=O)N2CCCC2)cnn1-c1ccccc1 | 314 | -6.8% (inactive) | 2.8% (inactive) | 83.6% | -34.4% (inactive) | 84% | -0.596 (inactive) | -2.6e-05 (inactive) | 0.00707 (inactive) | 13.2% (inactive) | 26.1% (inactive)
COc1ccc(CCNc2oc(COc3ccccc3Cl)nc2C#N)cc1OC | 643 | 0.3% (inactive) | -3% (inactive) | 99.9% | -24.6% (inactive) | 109% | -0.462 (inactive) | -5.7e-05 (inactive) | 0.00453 (inactive) | 1.77% (inactive) | -11% (inactive)
CCCN(CCC)C(=O)c1c(C)[nH]c(C(=O)OCC)c1C | 740 | 0.6% (inactive) | 2% (inactive) | 109% | -78.7% (inactive) | 106% | -0.605 (inactive) | -2.3e-05 (inactive) | 0.00726 (inactive) | -15.1% (inactive) | -1.04% (inactive)
COc1ccc(S(=O)(=O)N2CCN(CC(=O)Nc3ccc(C)c(F)c3)CC2)cc1 | 339 | -8.1% (inactive) | -0.4% (inactive) | 115% | -4.2% (inactive) | 80.5% | -0.518 (inactive) | 1.2e-05 (inactive) | 0.00517 (inactive) | 18.5% (inactive) | 23.8% (inactive)
